Assay [1] in a line: small molecules captured by biotinylated probe aFSTL3 – biochemical, small-molecule microarray, fluorescence 635/667, stem cell growth factor project, primary screen (AID 1064).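 Further: measures binding of the biotinylated anti-FSTL3 antibody to printed compounds.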 As to conditions: higher = more signal.
A short description of assay [2]: binders from COS7 lysate, DM2A8 probe, primary screen, torsin A project, cell lysate, small-molecule microarray, fluorescence 635/667 (AID 1065). As to conditions: higher = more signal, COS7 lysate expressing mutant human TOR1A.
A short description of assay [3]: small molecules captured by biotinylated probe aFGF2 – biochemical, small-molecule microarray, fluorescence 635/667, stem cell growth factor project, primary screen (AID 1067).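 Further: measures binding of biotinylated aFGF2 protein to printed compounds on slides; z-score merges feature fluorescence and signal-to-noise across triplicate slides.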 As to conditions: higher = more signal.
Assay [4] is described as follows: small molecules captured by biotinylated probe aFGF10 – biochemical, small-molecule microarray, fluorescence 635/667, stem cell growth factor project, primary screen (AID 1071).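 Further: score merges 667 nm spot intensity and signal to noise from triplicate slides.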 As to conditions: higher = more signal.
The target in assay [5] is Neurogenic locus notch homolog protein 2 (Homo sapiens) (UniProt Q04721). As to the kind of experiment: small molecules binding Notch2 protein – biochemical, small-molecule microarray, 635 nm fluorescence, stem cell growth factors, primary screen (AID 1073). As to conditions: higher = more signal.
Assay [6] deals with Pro-neuregulin-1, membrane-bound isoform (Homo sapiens) (UniProt Q02297). Briefly: small molecules binding neuregulin-1 protein – biochemical, small-molecule microarray, fluorescence 635/667, psychiatric disease protein project, primary screen (AID 1075).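 Further: score combines 667 nm spot fluorescence with signal to noise.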 As to conditions: NRG1 binding, 635 nm fluorescence, higher = more signal.
For assay [7], the system named is Neuregulin-1 EGF-like domain. As to the kind of experiment: small molecules binding NRG1 EGF domain – biochemical, small-molecule microarray, 635 nm fluorescence, primary screen (AID 1081).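 Further: binding of the protein to compounds printed on small-molecule microarray slides.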 As to conditions: higher = more signal.
The nature of assay [8]: FRG1 expression reporter modulators in myotubes – cell-based, C2C12 myotubes, firefly/Renilla luciferase, luminescence, FRG1 inhibition for FSHD, primary screen (AID 1084). Conditions: FRG1 promoter luciferase, higher = more signal, called active from +8 up or from −8 down.
A short description of assay [9]: small molecules captured by biotinylated probe aFST – biochemical, small-molecule microarray, fluorescence 635/667, stem cell growth factor project, primary screen (AID 1086).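 Further: score merges 667 nm fluorescence with signal-to-noise of each printed compound spot.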 As to conditions: higher = more signal.
Assay [10] in a line: binders of probe aHhip on microarray, primary screen, stem cell growth factor project, biochemical, small-molecule microarray, fluorescence 635/667 (AID 1087).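 Further: score merges spot fluorescence at 667nm with spot signal to noise ratio.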 Conditions: higher = more signal.
The test system of assay [11] is PRMT1 (protein arginine N-methyltransferase 1). As to the kind of experiment: small molecules binding arginine methyltransferase PRMT1 – biochemical, small-molecule microarray, 635 nm fluorescence, primary screen (AID 1088).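 Further: binding of Prmt1 protein to compounds spotted on small-molecule microarray slides.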 As to conditions: higher = more signal.
Assay [12] can be described thus: growth effects on S. cerevisiae YJM789 – YJM789 clinical isolate, OD600, 24 h, basal, primary screen (AID 1089).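 Further: growth of clinical yeast isolate S. cerevisiae YJM 789 seeded 1000 cells per well.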 Conditions: higher = more signal, called active from +8 up or from −8 down.
Assay [13] in a line: S. pombe growth modifiers, basal conditions – strain 972, OD600, 24 h, no modulator, primary screen (AID 1090).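 Further: basal condition with compound alone and no growth modifier present.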 As to conditions: S. pombe 972 growth, higher = more signal, called active from +8 up or from −8 down.
Assay [14] in a line: budding yeast growth modifiers under rapamycin – strain BY4716, OD600, 96 h, primary screen (AID 1091). Conditions: S. cerevisiae BY4716 + rapamycin, higher = more signal, called active from +8 up or from −8 down.
In assay [15] the target is Torsin-1A-interacting protein 2 (Homo sapiens) (UniProt Q8NFQ8). As to the kind of experiment: small molecules binding lysate-expressed LULL1 – cell lysate, human LULL1 lysate, 635/667 nm fluorescence, primary screen (AID 1092).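 Further: probe is lysate of COS7 cells overexpressing human LULL1; score merges per-feature 667 nm fluorescence with signal-to-noise.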 As to conditions: small-molecule microarray, hLULL1 lysate binding, 635 nm fluorescence; higher = more signal.
Assay [16] can be described thus: optical density change of DRC41 E. coli – strain DRC41, OD650, 24 h, E. coli filamentation project, primary screen (AID 1093).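 Further: MC1000 strain lacking acrAB efflux and sulA so SOS filamentation is blocked.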 As to conditions: E. coli DRC41 growth, higher = more signal, called active from +8 up or from −8 down.
The nature of assay [17]: fungal growth arrest, C. neoformans – Alamar Blue, cherry-picks, dose response (AID 686998). Conditions: Cryptococcus neoformans growth, 24 h; series mostly up to 35 µM.
Assay [18] is described as follows: C. neoformans lysis by adenylate kinase leakage – AK release luminescence, cherry-picks, dose response (AID 687000;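 active means fitted dose curve reaches 40% lysis signal rise at or below the highest valid concentration tested for that sample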;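 further: luminescent detection of adenylate kinase leaking from lysed yeast; 0% = median neutral control signal and 100% = double that signal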). Conditions: 4 h, 100% = twice the neutral-control signal; series mostly up to 15 µM.
Assay [19] can be described thus: viability loss in HepG2 hepatoma cells – cell-based, cherry-picks, set 2, cytotoxicity control, dose response (AID 687002;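 active means a dose-response fit showing signal loss, with half-maximal concentration no higher than twice the top tested dose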). As to conditions: ATP luminescence (CellTiter-Glo), 48 h; series mostly up to 26 µM.

For some of these results: Measured potencies and affinities stand elsewhere. Inconclusive results are not listed. Active and inactive are the calls of the source.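 How the source made its calls, unless noted: active means falling signal with fitted half-maximal potency no higher than twice the top valid tested dose; inconclusive means poor fit quality, or flat fit spanning -70% to -30%; inactive means potency over limit, rising signal, or flat fit inside 30%.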

This note sets out measurements from PubChem BioAssay.

Pro-neuregulin-1, membrane-bound isoform (Homo sapiens), sequence (Q02297 whole entry, looked up, the tested form may be a part, canonical isoform): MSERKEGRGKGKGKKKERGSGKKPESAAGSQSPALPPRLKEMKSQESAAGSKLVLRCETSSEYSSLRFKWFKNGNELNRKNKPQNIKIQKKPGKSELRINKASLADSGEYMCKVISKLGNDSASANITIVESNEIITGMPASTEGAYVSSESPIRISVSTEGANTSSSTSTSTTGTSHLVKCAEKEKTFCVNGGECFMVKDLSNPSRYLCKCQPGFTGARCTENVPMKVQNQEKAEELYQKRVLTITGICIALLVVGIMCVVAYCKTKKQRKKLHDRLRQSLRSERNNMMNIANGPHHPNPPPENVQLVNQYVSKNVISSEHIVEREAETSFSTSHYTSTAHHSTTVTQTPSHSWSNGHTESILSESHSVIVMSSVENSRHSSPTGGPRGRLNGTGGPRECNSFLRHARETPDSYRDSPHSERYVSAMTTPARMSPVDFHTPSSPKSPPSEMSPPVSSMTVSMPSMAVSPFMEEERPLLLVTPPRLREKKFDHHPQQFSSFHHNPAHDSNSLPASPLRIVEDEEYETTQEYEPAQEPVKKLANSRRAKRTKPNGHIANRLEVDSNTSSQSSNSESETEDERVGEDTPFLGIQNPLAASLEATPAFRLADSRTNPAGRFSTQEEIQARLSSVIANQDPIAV
Neurogenic locus notch homolog protein 2 (Homo sapiens), sequence (Q04721 whole entry, looked up, canonical isoform): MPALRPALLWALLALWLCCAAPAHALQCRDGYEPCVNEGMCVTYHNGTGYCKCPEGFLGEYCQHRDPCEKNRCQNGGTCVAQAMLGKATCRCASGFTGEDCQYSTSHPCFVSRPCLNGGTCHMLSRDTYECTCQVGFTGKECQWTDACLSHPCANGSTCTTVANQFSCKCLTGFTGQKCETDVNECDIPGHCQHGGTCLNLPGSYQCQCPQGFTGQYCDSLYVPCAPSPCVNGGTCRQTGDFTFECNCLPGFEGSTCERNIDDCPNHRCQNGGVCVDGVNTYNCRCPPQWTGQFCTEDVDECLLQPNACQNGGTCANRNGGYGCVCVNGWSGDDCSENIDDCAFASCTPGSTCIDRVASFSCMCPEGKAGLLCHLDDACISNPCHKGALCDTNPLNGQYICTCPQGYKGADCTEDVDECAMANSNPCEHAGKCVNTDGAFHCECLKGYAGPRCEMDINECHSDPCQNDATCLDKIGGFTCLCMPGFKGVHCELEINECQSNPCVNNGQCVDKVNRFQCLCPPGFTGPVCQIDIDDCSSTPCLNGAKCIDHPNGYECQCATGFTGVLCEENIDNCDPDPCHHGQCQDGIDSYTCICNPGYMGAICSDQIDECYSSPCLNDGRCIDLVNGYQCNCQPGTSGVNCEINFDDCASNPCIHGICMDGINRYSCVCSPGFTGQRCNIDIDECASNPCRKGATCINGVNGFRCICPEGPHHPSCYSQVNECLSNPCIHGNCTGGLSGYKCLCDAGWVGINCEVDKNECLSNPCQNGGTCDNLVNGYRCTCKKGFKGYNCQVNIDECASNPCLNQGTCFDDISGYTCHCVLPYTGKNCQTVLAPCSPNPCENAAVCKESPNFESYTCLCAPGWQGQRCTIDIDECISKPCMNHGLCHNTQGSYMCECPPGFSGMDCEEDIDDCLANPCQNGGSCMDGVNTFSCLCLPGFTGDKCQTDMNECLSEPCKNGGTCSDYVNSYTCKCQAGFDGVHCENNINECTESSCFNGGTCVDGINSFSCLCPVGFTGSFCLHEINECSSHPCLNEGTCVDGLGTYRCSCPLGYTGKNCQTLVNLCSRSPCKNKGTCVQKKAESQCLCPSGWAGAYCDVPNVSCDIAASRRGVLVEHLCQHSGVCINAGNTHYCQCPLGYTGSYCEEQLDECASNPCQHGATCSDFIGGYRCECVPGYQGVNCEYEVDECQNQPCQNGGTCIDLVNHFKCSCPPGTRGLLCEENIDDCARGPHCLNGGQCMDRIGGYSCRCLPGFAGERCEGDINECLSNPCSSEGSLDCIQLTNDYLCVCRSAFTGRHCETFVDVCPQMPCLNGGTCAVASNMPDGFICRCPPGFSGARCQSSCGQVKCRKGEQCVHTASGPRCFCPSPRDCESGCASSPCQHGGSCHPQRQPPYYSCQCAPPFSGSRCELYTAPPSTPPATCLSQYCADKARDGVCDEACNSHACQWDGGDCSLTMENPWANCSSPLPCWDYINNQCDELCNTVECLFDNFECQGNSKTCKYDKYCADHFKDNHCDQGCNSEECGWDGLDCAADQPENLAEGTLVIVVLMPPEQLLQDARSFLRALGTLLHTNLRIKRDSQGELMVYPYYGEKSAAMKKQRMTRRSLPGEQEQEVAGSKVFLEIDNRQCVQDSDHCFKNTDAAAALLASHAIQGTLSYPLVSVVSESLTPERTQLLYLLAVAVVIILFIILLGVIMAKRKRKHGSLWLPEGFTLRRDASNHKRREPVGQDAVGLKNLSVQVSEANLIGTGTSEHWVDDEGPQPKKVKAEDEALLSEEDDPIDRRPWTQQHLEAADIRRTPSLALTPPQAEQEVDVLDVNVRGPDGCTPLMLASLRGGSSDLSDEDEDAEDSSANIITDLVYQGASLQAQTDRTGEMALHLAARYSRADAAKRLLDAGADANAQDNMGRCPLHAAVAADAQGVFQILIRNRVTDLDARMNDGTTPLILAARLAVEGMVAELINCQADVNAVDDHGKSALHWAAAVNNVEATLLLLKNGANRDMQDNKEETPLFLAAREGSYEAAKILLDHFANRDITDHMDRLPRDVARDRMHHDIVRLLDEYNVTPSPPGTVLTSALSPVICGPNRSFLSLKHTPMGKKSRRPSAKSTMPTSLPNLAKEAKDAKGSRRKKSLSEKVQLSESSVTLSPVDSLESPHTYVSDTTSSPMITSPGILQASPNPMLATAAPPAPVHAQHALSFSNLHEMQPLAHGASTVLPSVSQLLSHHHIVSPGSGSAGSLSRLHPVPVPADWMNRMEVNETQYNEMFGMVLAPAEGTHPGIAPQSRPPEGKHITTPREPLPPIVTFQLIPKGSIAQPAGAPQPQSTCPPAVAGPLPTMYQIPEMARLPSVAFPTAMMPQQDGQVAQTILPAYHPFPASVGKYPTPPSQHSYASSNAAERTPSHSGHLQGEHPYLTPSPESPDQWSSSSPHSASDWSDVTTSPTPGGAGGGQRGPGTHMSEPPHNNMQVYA
Torsin-1A-interacting protein 2 (Homo sapiens), sequence (Q8NFQ8 whole entry, looked up): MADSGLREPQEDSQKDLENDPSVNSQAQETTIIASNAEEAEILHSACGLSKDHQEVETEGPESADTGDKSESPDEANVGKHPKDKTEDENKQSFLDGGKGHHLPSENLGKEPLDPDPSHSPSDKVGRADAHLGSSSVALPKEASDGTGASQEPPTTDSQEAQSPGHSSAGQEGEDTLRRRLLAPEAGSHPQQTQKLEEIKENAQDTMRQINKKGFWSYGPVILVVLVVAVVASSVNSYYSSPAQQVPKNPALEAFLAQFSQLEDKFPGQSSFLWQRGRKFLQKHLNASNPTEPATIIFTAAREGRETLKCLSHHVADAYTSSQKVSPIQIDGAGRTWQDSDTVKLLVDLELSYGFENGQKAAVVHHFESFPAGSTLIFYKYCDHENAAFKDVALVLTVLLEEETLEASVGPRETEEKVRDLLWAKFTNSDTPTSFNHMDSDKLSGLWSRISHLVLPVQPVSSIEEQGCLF

With `C=C(COC)/C(=C/C[C@H](OC(C)=O)c1ccc(CO)o1)c1cnc2ccccc2c1`, the composite z-score was -0.17 in assay [1]; 1.29 in assay [2]; -0.0316 in assay [3]; 0.665 in assay [4]; 1.4 in assay [5]; 0.64 in [6]. The composite z-score was 1.01 in assay [7]; 0.314 in assay [9]; -0.0024 in [10]; 1.41 in assay [11]; 2.48 in assay [15]. Also, the z-score in [8] is -0.524 (inactive); in assay [12], -0.342 (inactive); in assay [13], -0.897 (inactive); in assay [14], -1.06 (inactive); in assay [16], 1.15 (inactive).

On to `CC(C)CNC(=O)[C@@H]1c2ccccc2C(=O)N(Cc2ccc(OC(F)(F)F)cc2)[C@H]1c1ccc(CO)cc1`, for which the composite z-score is -0.0768 in assay [1]; 0.849 in assay [2]; -0.0095 in [3]; 0.34 in [4]; 0.988 in assay [5]; 1.15 in assay [6]. Further, the composite z-score in assay [7] is 1.21; in [9], 0.941; in assay [10], -0.206; in assay [11], 1.54; in assay [15], 3.01. The z-score in [8] is -2.61 (inactive); in assay [12] it was -1.87 (inactive); in assay [13], -2.91 (inactive); in [14] it was -1.06 (inactive); in assay [16] it was 3.96 (inactive).

As to `O=C(N1CCCCC1)[C@@]1(Cc2ccccc2)N=C(c2ccc(OCCCO)cc2)O[C@H]1c1ccccc1`, the composite z-score is 0.994 in [1]; 2 in assay [2]; 0.103 in assay [3]; 0.235 in [4]; 1.58 in assay [5]; 1.05 in [6]. Also, the composite z-score in assay [7] is 1.02; in assay [9], 1.52; in assay [10], -0.146; in [11], 1.18; in assay [15], 2.99. Further, the z-score was -3.21 (inactive) in [8]; -0.997 (inactive) in assay [12]; -2.65 (inactive) in assay [13]; 4.43 (inactive) in assay [14]; 0.668 (inactive) in assay [16].

Turning to `C=C(CCCC)/C(=C/C[C@H](OC(=O)c1ccncc1)c1ccc(CO)o1)c1cnc2ccccc2c1`, the composite z-score in assay [1] was -0.408; in assay [2], 0.536; in assay [3] it was -0.0332; in assay [4], 0.941; in [5], 1.41; in assay [6], -0.185. Also, the composite z-score in assay [7] turned out to be 1.04; in assay [9] it was 0.761; in assay [10] it was 0.265; in assay [11] it was 1.56; in [15], 1.89. Also, the z-score in [8] is -0.587 (inactive); in [12] it was 3.23 (inactive); in assay [13], -1.99 (inactive); in assay [14] it was -0.516 (inactive); in assay [16], 0.74 (inactive).

For `C=CCN1C(=O)[C@@]2(O[C@@H](CCO)[C@H]([Si](C)(C)c3ccc(OC)cc3)[C@H]2C)c2cc(N(C=O)c3ccccc3)ccc21`, the composite z-score is 0.156 in [1]; 0.24 in [2]; -0.125 in assay [3]; 0.461 in assay [4]; 0.555 in assay [5]; 0.657 in assay [6]. The composite z-score in assay [7] came to 0.904; in assay [9], 0.143; in assay [10] it was 0.154; in assay [11], 1.11; in [15] it was 0.586. In addition, the z-score in assay [8] is -1.06 (inactive); in assay [12] it was 0.551 (inactive); in assay [13], -0.67 (inactive); in [14], 21 (active); in assay [16] it was 1.85 (inactive).

Turning to `O=C(NO)[C@]1(Cc2ccccc2)N=C(c2ccc(OCCCO)cc2)O[C@@H]1c1ccccc1`, the composite z-score is 0.464 in assay [1]; 1.2 in assay [2]; -0.246 in [3]; -0.134 in [4]; -0.66 in assay [5]; 0.545 in assay [6]. For the same compound, the composite z-score in assay [7] is -0.921; in assay [9], 0.14; in assay [10], -0.0645; in assay [11], -0.269; in assay [15] it was -0.231. The z-score in assay [8] was -1.62 (inactive); in assay [12], -4.96 (inactive); in assay [13] it was -3.08 (inactive); in assay [14] it was -1.94 (inactive); in assay [16], 3.42 (inactive).

Consider `CCOC(=O)C[C@H]1[C@H](OC(=O)c2cc3ccccc3oc2=O)[C@@H](NC(=O)c2ccccc2)c2cc(OCCCO)ccc2N1C(=O)Cc1ccc(OC)cc1`, for which the composite z-score in assay [1] was -0.297; in assay [2] it was 0.682; in [3] it was -0.038; in [4] it was 0.575; in assay [5] it was 0.81; in assay [6] it was 0.147. For the same compound, the composite z-score in [7] is -0.1; in assay [9], 0.514; in [10], 0.0302; in [11] it was -0.0867; in assay [15], 0.239. The z-score is -0.265 (inactive) in assay [8]; -0.196 (inactive) in assay [12]; -1.08 (inactive) in assay [13]; -0.846 (inactive) in assay [14]; 2.9 (inactive) in [16].

As to `COc1ccc([Si](C)(C)[C@H]2[C@H](CC(=O)N3Cc4ccccc4C[C@H]3CO)O[C@@]3(C(=O)N(Cc4cccc(N5C(=O)COc6ccccc65)c4)c4ccccc43)[C@@H]2C)cc1`, the composite z-score in [1] was -0.187; in [2], 0.572; in assay [3] it was -0.12; in assay [4] it was 0.429; in assay [5] it was 0.659; in assay [6], 0.838. The composite z-score in assay [7] is 1.08; in assay [9], 0.203; in assay [10] it was 0.0873; in [11], 1.47; in assay [15], 1.89. Also, the z-score was -3.08 (inactive) in [8]; -0.41 (inactive) in assay [12]; 0.349 (inactive) in assay [13]; 2.29 (inactive) in assay [14]; 1.86 (inactive) in assay [16].

Take `CC(C)[C@@H](C(=O)O)n1cc(-c2ccccn2)nn1`: the composite z-score in assay [1] is 0.22; in assay [2] it was 0.424; in [3], -0.378; in [4], 0.458; in [5] it was 0.537; in assay [6], 0.419. For the same compound, the composite z-score came out at 0.961 in [7]; 0.659 in [9]; 0.0274 in assay [10]; 0.575 in [11]; 0.88 in assay [15]. Besides, the z-score in assay [8] is 0.0328 (inactive); in assay [12], 0.0655 (inactive); in [13], -0.477 (inactive); in assay [14] it was -0.353 (inactive); in assay [16], 1.99 (inactive).

As for `CC(C)C(CO)N1C(=O)[C@@H]2C3C(=O)OCCC/C=C\[C@H]3OC23C=CCN(C(C)C)C(=O)[C@@H]13` (stereo partly specified), the composite z-score in assay [1] was 0.303; in [2], 0.716; in assay [3], -0.116; in assay [4], -0.836; in assay [5], -1.43; in assay [6] it was 2.17. For the same compound, the composite z-score in [7] is 0.784; in assay [9], -0.381; in [10], -0.0994; in assay [11], 0.613; in [15], 2.65. Further, the z-score was 0.366 (inactive) in [8]; -1.1 (inactive) in assay [12]; -1.55 (inactive) in assay [13]; -1.1 (inactive) in assay [14]; 2.41 (inactive) in assay [16].

On to `C[C@@H](NC(=O)C[C@@H]1CC[C@H]2[C@@H](COC[C@@H](O)CN2Cc2cc(F)ccc2F)O1)c1ccccc1`, for which the outcome in [17], in [18] and in assay [19] was inactive.

With `C[C@@H]1CN([C@@H](C)CO)S(=O)(=O)c2ccc(-c3ccccc3)cc2O[C@H]1CN(C)C(=O)C1CCCCC1`, the compound was classed as inactive in [17], in [18] and in assay [19].
